Reference: PubChem BioAssay (Tox21)
Results filed as inconclusive are left out. Calls of active or inactive are those of the source. Unless noted, calls follow the shape of the full dose curve.

Experiments:
[1] = Nuclear factor erythroid 2-related factor 2/antioxidant responsive element (Nrf2/ARE) small molecule agonists: qHTS cell viability counter screen in human keratinocytes (AID 1919968; active = well fitted cell-killing curve with a large enough effect in the repeat runs; also: nearly all actives have a fitted effect of over 55% in size)
How it was run: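 Cells of the KeratinoSens line were plated at 1,500 per well and left for 5 h before compound transfer from DMSO stocks. After a 23 h incubation (37 C, 5% CO2), CellTiter-Fluor was added. Signal was taken as fluorescence intensity 1 h later.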

[2] = Nuclear factor erythroid 2-related factor 2/antioxidant responsive element (Nrf2/ARE) small molecule agonists: luciferase reporter gene qHTS assay in human keratinocytes (AID 1919969); also: nearly all actives have a fitted effect of over 35% in size
[3] = G protein-coupled receptor (GPCR) small molecule agonists, calcium flux assay: HEK293 wild type cell line counter screen (AID 1920065)
How it was run: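 Tox21 10K compounds, 15 concentrations each in triplicate, pin-transferred in DMSO onto dye-loaded cells; kinetic read at 480/540 nm for 3 min, 1 s intervals.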

[4] = p53 small molecule agonists, cell-based qHTS assay with human liver microsomes (AID 1963577);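 also: p53 response element beta-lactamase reporter cells with liver microsomes plus NADPH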
How it was run: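 16 h, 37 C exposure of p53RE-bla cells to compounds with human liver microsomes and NADPH (0.5 mg/mL final each); detection via LiveBLAzer mixture, 2 h dark at room temperature.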

[5] = p53 small molecule agonists, cell-based qHTS assay with rat liver microsomes (AID 1963578)
How it was run: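 With rat liver microsomes and NADPH present (0.5 mg/mL final each), p53RE-bla cells are treated with compound for 16 h at 37 C. LiveBLAzer detection mixture is then applied for 2 h at room temperature in the dark.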

[6] = p53 small molecule agonists, cell-based qHTS assay with human liver microsomes: qHTS cell viability counter screen (AID 1963579); also: nearly all actives have a fitted effect of over 45% in size
How it was run: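 In this multiplexed counter screen, the reporter plates were subsequently treated with CellTiter-Glo so that cell viability, reflected by luminescence, could be recorded for p53RE-bla cells dosed 16 h with compounds under microsomal activation (HLM and NADPH).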

[7] = p53 small molecule agonists, cell-based qHTS assay with rat liver microsomes: qHTS cell viability counter screen (AID 1963580); also: nearly all actives have a fitted effect of over 45% in size
How it was run: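 Cytotoxicity counter screen: intracellular ATP read by CellTiter-Glo luminescence in the p53 reporter wells. HCT-116 p53RE-bla cells were treated for 16 h at 37 C alongside rat liver microsomes and NADPH, each 0.5 mg/mL final.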

[8] = p53 small molecule agonists, cell-based qHTS assay: qHTS cell viability counter screen (AID 1963581); also: nearly all actives have a fitted effect of over 45% in size
How it was run: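 ATP content measured by luminescence in HCT-116 p53RE-bla cells treated 16 h at 37 C, same wells as the reporter screen.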

[9] = p53 small molecule agonists, cell-based qHTS assay (AID 1963582; active = well fitted activation curve with a large enough effect in the signal ratio in the repeat runs, not every such curve was filed as active; the % refers to the signal ratio)
How it was run: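 16 h compound exposure (37 C) of p53 response element–bla cells, preceded by 5 h recovery at 37 C/5% CO2; read-out via LiveBLAzer B/G FRET substrate, 2 h RT, fluorescence intensity.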

[10] = target: 5-hydroxytryptamine receptor 2A (Homo sapiens) (UniProt P28223); assay: 5-hydroxytryptamine receptor 2A (HTR2A) small molecule antagonists, cell-based qHTS assay (AID 1963586); also: nearly all actives have a fitted effect of over 45% in size
5-hydroxytryptamine receptor 2A (Homo sapiens), sequence (P28223 whole entry, looked up): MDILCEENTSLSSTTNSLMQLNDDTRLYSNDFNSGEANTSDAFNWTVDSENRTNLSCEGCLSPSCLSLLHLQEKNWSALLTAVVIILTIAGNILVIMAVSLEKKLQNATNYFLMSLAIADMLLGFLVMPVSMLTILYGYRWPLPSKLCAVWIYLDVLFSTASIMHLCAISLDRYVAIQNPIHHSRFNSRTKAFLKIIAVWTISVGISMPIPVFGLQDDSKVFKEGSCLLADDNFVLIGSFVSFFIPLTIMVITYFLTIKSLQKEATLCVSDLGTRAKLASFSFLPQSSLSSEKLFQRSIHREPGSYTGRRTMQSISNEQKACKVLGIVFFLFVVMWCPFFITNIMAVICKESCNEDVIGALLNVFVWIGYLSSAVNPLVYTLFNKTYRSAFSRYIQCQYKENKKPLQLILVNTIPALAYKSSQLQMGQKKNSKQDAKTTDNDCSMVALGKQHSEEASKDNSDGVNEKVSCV
How it was run: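 CHO cells stably expressing human HTR2A were plated for 18 h at 37 C, then loaded with calcium dye for 1 h. Compounds were preincubated 5 min at room temperature before DOI (4 nM solution) was added. Kinetic fluorescence was read for 3 min.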

[11] = target: 5-hydroxytryptamine receptor 2A (Homo sapiens) (UniProt P28223); assay: 5-hydroxytryptamine receptor 2A (HTR2A) small molecule agonists, cell-based qHTS assay (AID 1963587); also: nearly all actives have a fitted effect of over 30% in size
How it was run: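 Kinetic calcium-flux fluorescence (2 min, 1 sec intervals) after compound addition in agonist mode. HTR2A-CHO cells were cultured 18 h, then dye-loaded 1 h at 37 C.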

[12] = target: Muscarinic acetylcholine receptor M1 (Homo sapiens) (UniProt P11229); assay: Cholinergic receptor muscarinic 1 (CHRM1) small molecule antagonists, cell-based qHTS assay (AID 1963588); also: nearly all actives have a fitted effect of over 40% in size
Muscarinic acetylcholine receptor M1 (Homo sapiens), sequence (P11229 whole entry, looked up): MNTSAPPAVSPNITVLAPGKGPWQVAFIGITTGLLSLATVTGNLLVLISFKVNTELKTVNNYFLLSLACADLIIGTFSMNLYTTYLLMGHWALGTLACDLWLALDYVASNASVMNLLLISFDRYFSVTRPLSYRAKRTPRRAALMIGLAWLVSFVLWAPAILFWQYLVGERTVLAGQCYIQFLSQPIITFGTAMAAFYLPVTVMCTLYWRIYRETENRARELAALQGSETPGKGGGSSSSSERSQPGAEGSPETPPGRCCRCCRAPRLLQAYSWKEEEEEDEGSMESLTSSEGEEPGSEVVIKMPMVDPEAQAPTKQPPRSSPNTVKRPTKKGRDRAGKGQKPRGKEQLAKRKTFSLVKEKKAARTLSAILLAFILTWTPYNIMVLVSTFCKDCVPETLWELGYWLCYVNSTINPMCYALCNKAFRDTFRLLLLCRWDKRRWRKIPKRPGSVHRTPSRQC
How it was run: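 Compounds were tested at 15 concentrations in three independent runs. Dye-loaded CHRM1-CHO cells were exposed 5 min at room temperature before stimulation by acetylcholine added at 50nM. Intracellular calcium was read kinetically on FDSS for 3 min.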

[13] = target: Muscarinic acetylcholine receptor M1 (Homo sapiens) (UniProt P11229); assay: Cholinergic receptor muscarinic 1 (CHRM1) small molecule agonists, cell-based qHTS assay (AID 1963589); also: nearly all actives have a fitted effect of over 35% in size
How it was run: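 Homogeneous fluorescence calcium flux, agonist mode. Human M1-expressing CHO cells; compound dosed at 15 concentrations, three independent runs; signal sampled every 1 sec.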

[14] = cAMP Responsive Elements (CRE) small molecule agonists, cell-based qHTS assay (AID 1963590)
How it was run: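 HEK 293T cells stably bearing CRE-bla were plated at 2,000 cells per well and rested 18 h. Compounds, positive controls or DMSO were added for 3 h at 37 C. LiveBLAzer B/G substrate was then loaded for 2 h at room temperature.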

[15] = cAMP Responsive Elements (CRE) small molecule antagonists, cell-based qHTS assay (AID 1963591; active = well fitted inhibition curve with a large enough effect in the signal ratio in the repeat runs, not every such curve was filed as active; the % refers to the signal ratio)
How it was run: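 First, CRE-bla HEK293T cells settled 18 h at 37 C. Next, compound and 0.25 uM final NKH477 were applied for 3 h. Last, LiveBLAzer B/G substrate was loaded for 2 h at room temperature.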

[16] = target: Beta-2 adrenergic receptor (Homo sapiens) (UniProt P07550); assay: Adrenergic beta2 receptor (ADRB2) small molecule antagonists, cell-based qHTS assay (AID 1963592); also: series mostly up to about 92 µM; nearly all actives have a fitted effect of over 50% in size
Beta-2 adrenergic receptor (Homo sapiens), sequence (P07550 whole entry, looked up): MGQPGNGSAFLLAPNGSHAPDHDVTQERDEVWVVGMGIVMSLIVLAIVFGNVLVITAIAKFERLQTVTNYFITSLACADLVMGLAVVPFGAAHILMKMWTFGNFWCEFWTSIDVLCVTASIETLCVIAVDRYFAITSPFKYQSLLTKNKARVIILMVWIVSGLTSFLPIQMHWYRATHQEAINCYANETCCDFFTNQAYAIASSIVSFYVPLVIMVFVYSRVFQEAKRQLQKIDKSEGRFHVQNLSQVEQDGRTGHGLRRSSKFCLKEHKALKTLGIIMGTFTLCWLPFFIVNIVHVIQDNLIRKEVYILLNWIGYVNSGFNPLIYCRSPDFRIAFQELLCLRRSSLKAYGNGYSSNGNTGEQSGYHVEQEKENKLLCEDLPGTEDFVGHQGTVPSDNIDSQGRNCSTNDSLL
How it was run: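 Assay format: CHO-ADRB2 cells, 18-20hr seeding at 37C/5% CO2, then compound plus 1nM isoproterenol agonist mix for 0.5hr RT. Homogeneous time-resolved fluorescence cAMP detection after 1hr, expressed as 665/615 nm ratio.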

[17] = target: Beta-2 adrenergic receptor (Homo sapiens) (UniProt P07550); assay: Adrenergic beta2 receptor (ADRB2) small molecule agonists, cell-based qHTS assay (AID 1963593);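 also: CHO cells stably overexpressing human ADRB2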
How it was run: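 CHO cells stably over-expressing ADRB2 were plated overnight at 37C, then dosed with compounds plus a stimulation mix containing 100uM IBMX and 25uM Ro-20-1724 for 0.5hr at room temperature. cAMP was measured by HTRF competition, 1hr.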

[18] = target: D(2) dopamine receptor (Homo sapiens) (UniProt P14416); assay: Dopamine D2 receptor (DRD2) small molecule agonists, cell-based qHTS assay (AID 1963594); also: nearly all actives have a fitted effect of over 35% in size
D(2) dopamine receptor (Homo sapiens), sequence (P14416 whole entry, looked up): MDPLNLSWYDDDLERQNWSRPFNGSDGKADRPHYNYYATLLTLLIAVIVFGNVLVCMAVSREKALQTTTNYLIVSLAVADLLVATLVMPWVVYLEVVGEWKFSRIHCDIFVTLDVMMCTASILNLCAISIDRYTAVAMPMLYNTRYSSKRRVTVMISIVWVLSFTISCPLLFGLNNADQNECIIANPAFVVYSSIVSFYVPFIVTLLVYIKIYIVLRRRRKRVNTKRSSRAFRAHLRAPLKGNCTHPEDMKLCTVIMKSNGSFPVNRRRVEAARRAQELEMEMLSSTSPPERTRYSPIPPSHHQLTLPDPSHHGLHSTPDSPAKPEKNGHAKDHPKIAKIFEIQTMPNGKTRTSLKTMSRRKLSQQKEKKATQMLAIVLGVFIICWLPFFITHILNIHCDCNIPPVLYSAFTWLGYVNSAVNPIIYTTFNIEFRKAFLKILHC
How it was run: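 cAMP accumulation in DRD2-HEK293 cells measured by HTRF after 1 h detection; compounds added 10 min before NKH477 (200nM […]) forskolin-analogue stimulation, 30 min at room temperature, with Ro20-1724 present at 0.1 mM final.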

[19] = target: D(2) dopamine receptor (Homo sapiens) (UniProt P14416); assay: Dopamine D2 receptor (DRD2) small molecule antagonists, cell-based qHTS assay (AID 1963595; active = well fitted inhibition curve with a large enough effect in the signal ratio in the repeat runs, with a control signal flat; the % refers to the signal ratio)
How it was run: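 Antagonist mode in DRD2-HEK293 cells: after compound addition with 0.1 mM Ro20-1724, cells received quinpirole (12 nM) and NKH477 (200 nM) for 30 min at room temperature; HTRF cAMP read after 1 h detection.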

[20] = target: Gonadotropin-releasing hormone receptor (Homo sapiens) (UniProt P30968); assay: Human gonadotropin-releasing hormone receptor (GnRHR) small molecule agonists, calcium flux assay in GnRHR-HEK293 cells (AID 1920063); also: nearly all actives have a fitted effect of over 35% in size
Gonadotropin-releasing hormone receptor (Homo sapiens), sequence (P30968 whole entry, looked up): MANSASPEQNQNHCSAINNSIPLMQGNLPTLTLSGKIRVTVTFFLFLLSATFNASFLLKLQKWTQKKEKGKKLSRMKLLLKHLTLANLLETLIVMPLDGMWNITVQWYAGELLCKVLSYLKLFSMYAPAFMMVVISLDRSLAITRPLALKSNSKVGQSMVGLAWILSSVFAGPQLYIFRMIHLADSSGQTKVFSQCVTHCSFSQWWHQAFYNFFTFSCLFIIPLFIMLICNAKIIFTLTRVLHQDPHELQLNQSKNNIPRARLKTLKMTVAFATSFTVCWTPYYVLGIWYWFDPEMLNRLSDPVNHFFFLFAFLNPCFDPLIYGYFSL
How it was run: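 Compounds dissolved in DMSO are pin-transferred onto dye-loaded GnRHR-HEK293 cells, which were seeded 18 h before at 37 C/5% CO2. Calcium signal is read as fluorescence intensity at 1 s intervals for 3 min.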
% is scaled to controls: 0 for no effect and ±100 for the full control effect.

CCCOCCC
inactive: Potency [1] | Potency [2] | Potency [3] | Potency [4] | Potency [5] | Potency [6] | Potency [7] | Potency [8] | Potency [9] | Potency [10] | Potency [11] | Potency [12] | Potency [13] | Potency [14] | Potency [15] | Potency [16] | Potency [17] | Potency [18] | Potency [19]

NC(=O)c1cccc([N+](=O)[O-])c1
inactive: Potency [1] | Potency [2] | Potency [3] | Potency [4] | Potency [5] | Potency [6] | Potency [7] | Potency [8] | Potency [9] | Potency [10] | Potency [11] | Potency [13] | Potency [15] | Potency [16] | Potency [18] | Potency [19]

Nc1cccc(N)n1
inactive: Potency [1] | Potency [2] | Potency [20] | Potency [3] | Potency [6] | Potency [7] | Potency [8] | Potency [10] | Potency [12] | Potency [13] | Potency [14] | Potency [15] | Potency [18]

CCC/C=C/C=O
inactive: Potency [1] | Potency [2] | Potency [20] | Potency [3] | Potency [6] | Potency [8] | Potency [11] | Potency [12] | Potency [13] | Potency [14] | Potency [15] | Potency [16] | Potency [17] | Potency [18]

CCOC(=O)C(C)C(C)=O (stereo not drawn)
inactive: Potency [1] | Potency [2] | Potency [3] | Potency [4] | Potency [5] | Potency [6] | Potency [7] | Potency [8] | Potency [9] | Potency [10] | Potency [11] | Potency [12] | Potency [14] | Potency [16] | Potency [17] | Potency [18] | Potency [19]

CCCCCC(CC)OC(=O)CCCOc1ccc(Cl)cc1Cl (stereo not drawn)
inactive: Potency [1] | Potency [2] | Potency [3] | Potency [4] | Potency [5] | Potency [6] | Potency [7] | Potency [8] | Potency [9] | Potency [10] | Potency [11] | Potency [12] | Potency [13] | Potency [14] | Potency [15] | Potency [16] | Potency [17] | Potency [18] | Potency [19]

NC[C@H]1O[C@H](O[C@H]2[C@H](O)[C@@H](O[C@H]3O[C@H](CO)[C@@H](O)[C@H](N)[C@H]3O)[C@H](N)C[C@@H]2N)[C@H](N)[C@@H](O)[C@@H]1O
inactive: activity change, negative = cytotoxicity [1] -0.0182% [at 19 µM] | activity, positive = activation [2] 2.7% [at 19 µM] | activation [3] -0.87% [at 11.8 µM] | activation [4] -1.52% [at 13.5 µM] | activation [5] -0.665% [at 13.6 µM] | activity change, negative = cytotoxicity [6] -3.3% [at 13.5 µM] | activity change, negative = cytotoxicity [7] 3.53% [at 13.5 µM] | activity change, negative = cytotoxicity [8] -25.6% [at 13.5 µM] | activation [9] 0.52% [at 13.5 µM] | activity, negative = inhibition [10] 6.4% [at 12.7 µM] | activation [11] -0.88% [at 15.9 µM] | activity, negative = inhibition [12] 7.06% [at 12.6 µM] | activation [13] -0.129% [at 15.8 µM] | activation [14] 0.862% [at 19 µM] | activation [18] -0.355% [at 19 µM]
